The text below walks through data of the supplement of paper PMC13094657.

± gives the standard deviation of the averaged measurements.

This assay deals with MDA-MB-231. Put plainly: kynurenine production, fold change vs DMSO IFNg/TNF control; higher = more kynurenine produced (less inhibition). The note with it: pre-treatment time: 18 h then 24 h IFNg/TNF. The essentials: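 After trichloroacetic acid and p-dimethylaminobenzaldehyde treatment, supernatants were read at 492 nm, with 0–100 μM standards. These came from MDA-MB-231 cells (7 × 10^4/well, 96-well plates) pre-treated 18 h with natural products in 0.1% DMSO and then exposed 24 h to IFNγ (1 U/ml) and TNF (6.25 ng/ml) at 37°C. Values for kynurenine production are fold changes over same-plate cytokine-stimulated vehicle wells, averaged over duplicate plates in the first screening round.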
`C[C@@H]1CC[C@H]2[C@@H](C)C(=O)O[C@@H]3O[C@@]4(C)CC[C@@H]1[C@]32O4` [Deoxyartemisinin] (compound dose: 10 uM): the kynurenine production was 0.8521 ± 0.0034.

For `CC(=O)O[C@H]1CC(=O)OC(C)(C)[C@@H]2CC(=O)[C@]3(C)[C@H](CC[C@@]4(C)[C@@H](c5ccoc5)OC(=O)[C@H]5O[C@]543)[C@@]12C` [Nomilin] (compound dose: 10 uM), the kynurenine production turned out to be 0.942 ± 0.087.

As for `CC1=CC[C@@H](C(C)(C)O)CC1` [α terpineol (mixed)] (compound dose: 10 uM), the kynurenine production turned out to be 0.876 ± 0.082.

Turning to `CC1=CCC(C(C)C)=CC1` [γ-Terpinene] (compound dose: 10 uM), the kynurenine production worked out at 0.75 ± 0.53.

`COc1ccc2c(c1O)C(Cc1ccc(O)cc1)[N+](C)(C)CC2` (configuration not stated) [Oblongine] (compound dose: 10 uM): the kynurenine production amounted to 1.03 ± 0.071.

On to `CC(=O)OC[C@H]1O[C@@H](OC[C@H]2O[C@@H](OC(=O)[C@]34CCC(C)(C)C[C@H]3C3=CC[C@@H]5[C@@]6(C)CC[C@H](O[C@@H]7OC[C@H](O)[C@H](O)[C@H]7O[C@@H]7O[C@H](CO)[C@@H](O)[C@H](O)[C@H]7O)C(C)(C)[C@@H]6CC[C@@]5(C)[C@]3(C)CC4)[C@H](O)[C@@H](O)[C@@H]2O)[C@H](O)[C@@H](O)[C@@H]1O[C@@H]1O[C@@H](C)[C@H](O)[C@@H](O)[C@H]1O` [Acanthopanaxoside B] (compound dose: 10 uM), for which the kynurenine production worked out at 1.01 ± 0.17.

As to `COC(=O)[C@H]1[C@H]2C[C@@H]3c4[nH]c5cc(OC)ccc5c4CCN3C[C@H]2C[C@@H](OC(=O)c2cc(OC)c(OC)c(OC)c2)[C@@H]1OC` [Reserpine] (compound dose: 10 uM), the kynurenine production turned out to be 1.02 ± 0.067.
